In PubChem BioAssay (EPA / NIEHS) one finds outcome and AC50 data, which are given here for 23 compounds.

Experiment [1] concerns the target human Retinoid X Receptor beta (RXRb), RXRB (gene 6257) (UniProt P28702). Put plainly: ATG_RXRb_TRANS: Attagene TRANS-FACTORIAL HepG2 Assay for human Retinoid X Receptor beta (RXRb) (AID 2283013). An outline of the steps:
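HepG2 cells transiently transfected with multiplexed reporter units driven by GAL4-UAS and exogenous chimeric NR-Gal4 proteins; treated 24 h. Reporter mRNA measured by RT-PCR, 6-FAM labelling and capillary electrophoresis; gain-of-signal fitted versus DMSO baseline.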

Experiment [2] concerns the target Retinoic acid receptor RXR-alpha (Homo sapiens) (UniProt P19793). Put plainly: ATG_RXRa_TRANS: Attagene TRANS-FACTORIAL HepG2 Assay for human Retinoid X Receptor alpha (RXRa) (AID 2283012). The essentials: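 HepG2 cells transiently transfected with multiplexed GAL4-UAS reporter units and chimeric NR-GAL4 fusions, dosed 24 h. Reporter mRNA measured by RT-PCR, FAM labelling, HpaI digestion and capillary electrophoresis; gain-of-signal fitted relative to DMSO baseline.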

For experiment [3], the target named is human Vitamin D Receptor (VDR), VDR (gene 7421) (UniProt P11473). Put plainly: ATG_VDR_TRANS: Attagene TRANS-FACTORIAL HepG2 Assay for human Vitamin D Receptor (VDR) (AID 2283022). The essentials: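 HepG2 cells were transiently transfected with GAL4-UAS reporter units and a chimeric VDR-Gal4 construct, then dosed for 24 hours. Reporter mRNA was quantified by RT-PCR, fluorescent labeling, HpaI digestion and capillary electrophoresis; gain of signal analysed vs DMSO.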
Sequence of human Vitamin D Receptor (VDR), VDR (gene 7421) (P11473 whole entry, looked up, the tested form may be a part): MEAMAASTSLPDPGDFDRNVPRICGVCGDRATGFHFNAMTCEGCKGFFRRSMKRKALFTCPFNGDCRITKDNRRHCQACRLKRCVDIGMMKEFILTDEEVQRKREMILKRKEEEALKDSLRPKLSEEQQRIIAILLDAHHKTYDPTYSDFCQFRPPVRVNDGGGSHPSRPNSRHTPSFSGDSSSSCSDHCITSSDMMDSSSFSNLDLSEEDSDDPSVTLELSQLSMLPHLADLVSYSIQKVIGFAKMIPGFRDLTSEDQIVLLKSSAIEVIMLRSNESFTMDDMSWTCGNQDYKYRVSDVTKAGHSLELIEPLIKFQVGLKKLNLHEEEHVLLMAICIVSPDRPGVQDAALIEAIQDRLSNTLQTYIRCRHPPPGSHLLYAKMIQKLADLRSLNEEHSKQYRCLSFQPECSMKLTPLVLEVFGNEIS

Experiment [4] has as its target human Thyroid Receptor alpha (THRa1), THRA (gene 7067) (UniProt P10827). Put plainly: ATG_THRa1_TRANS: Attagene TRANS-FACTORIAL HepG2 Assay for human Thyroid Receptor alpha (THRa1) (AID 2283014). The essentials:
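HepG2 cells transiently transfected with chimeric NR-Gal4 and GAL4-UAS reporter units, dosed 24 h. Reporter mRNA quantified by RT-PCR, fluorescent labeling, HpaI digestion and capillary electrophoresis; gain-of-signal fit versus DMSO.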

Results filed as inconclusive are left out. Activity calls are given as the source filed them. The calls were made as follows: active = hit-call score of the fitted dose curve at least 0.9, where 1 is the maximum; inconclusive = response in the unintended direction; inactive = score below 0.9.

Sequence of human Retinoid X Receptor beta (RXRb), RXRB (gene 6257) (P28702 whole entry, looked up, the tested form may be a part): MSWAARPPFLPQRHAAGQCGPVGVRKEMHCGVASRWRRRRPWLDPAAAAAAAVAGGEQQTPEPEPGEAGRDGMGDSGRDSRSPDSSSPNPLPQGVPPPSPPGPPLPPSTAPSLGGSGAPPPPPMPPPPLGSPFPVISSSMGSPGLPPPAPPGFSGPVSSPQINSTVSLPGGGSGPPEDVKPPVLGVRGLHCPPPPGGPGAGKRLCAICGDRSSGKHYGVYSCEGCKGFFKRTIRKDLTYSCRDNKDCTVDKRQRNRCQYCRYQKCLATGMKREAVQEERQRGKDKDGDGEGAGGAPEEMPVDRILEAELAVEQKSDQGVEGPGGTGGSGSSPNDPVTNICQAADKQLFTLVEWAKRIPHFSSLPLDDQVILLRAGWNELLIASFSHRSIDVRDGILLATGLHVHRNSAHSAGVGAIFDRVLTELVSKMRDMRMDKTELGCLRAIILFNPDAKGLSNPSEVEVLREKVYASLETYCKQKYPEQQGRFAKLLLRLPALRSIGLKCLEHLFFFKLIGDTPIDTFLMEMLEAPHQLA
Sequence of Retinoic acid receptor RXR-alpha (Homo sapiens) (P19793 whole entry, looked up, the tested form may be a part): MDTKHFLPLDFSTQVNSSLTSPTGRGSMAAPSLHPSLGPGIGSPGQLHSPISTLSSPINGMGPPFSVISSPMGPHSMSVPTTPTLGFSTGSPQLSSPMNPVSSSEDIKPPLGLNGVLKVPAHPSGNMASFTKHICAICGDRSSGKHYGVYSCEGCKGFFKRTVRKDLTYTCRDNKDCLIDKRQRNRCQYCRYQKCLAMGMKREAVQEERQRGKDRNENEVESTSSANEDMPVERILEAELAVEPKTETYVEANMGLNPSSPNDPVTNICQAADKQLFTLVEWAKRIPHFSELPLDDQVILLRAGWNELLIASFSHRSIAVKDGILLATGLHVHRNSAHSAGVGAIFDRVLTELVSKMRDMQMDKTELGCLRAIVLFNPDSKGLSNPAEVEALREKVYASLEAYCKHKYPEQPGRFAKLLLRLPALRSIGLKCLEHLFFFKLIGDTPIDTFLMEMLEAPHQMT
Sequence of human Thyroid Receptor alpha (THRa1), THRA (gene 7067) (P10827 whole entry, looked up, the tested form may be a part): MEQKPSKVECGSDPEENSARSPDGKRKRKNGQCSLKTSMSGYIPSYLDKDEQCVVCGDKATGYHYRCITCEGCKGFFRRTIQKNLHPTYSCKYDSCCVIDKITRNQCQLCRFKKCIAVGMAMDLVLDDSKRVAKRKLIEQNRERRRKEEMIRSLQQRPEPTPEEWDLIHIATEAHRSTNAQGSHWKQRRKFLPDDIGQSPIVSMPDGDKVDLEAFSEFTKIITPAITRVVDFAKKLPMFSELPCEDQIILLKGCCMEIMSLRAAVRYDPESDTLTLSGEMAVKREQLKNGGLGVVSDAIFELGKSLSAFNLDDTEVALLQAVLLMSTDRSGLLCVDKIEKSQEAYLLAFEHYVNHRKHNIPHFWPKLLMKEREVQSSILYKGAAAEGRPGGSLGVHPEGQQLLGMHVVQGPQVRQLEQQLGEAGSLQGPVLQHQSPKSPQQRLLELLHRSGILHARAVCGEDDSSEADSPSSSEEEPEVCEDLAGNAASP

For `CCCc1ccc(OC)cc1`, the compound was classed as inactive in experiment [1]. As for `CC(=O)Oc1ccc(C(C)=O)cc1`, the outcome in experiment [2] and in experiment [3] was inactive.

As to `C=CCCCCCCCCC(=O)OCCCC`, the compound was classed as inactive in experiment [2] and in experiment [3].

`Cc1cc(O)c(Cl)c(C)c1Cl`: the compound was called inactive in experiment [1]. Turning to `CC(C)=CC1CC(C)CCO1` (stereo not drawn), the compound was classed as inactive in experiment [2] and in experiment [3].

In the case of `CCOC(=O)[C@H](C)O`, the compound was classed as inactive in experiment [2] and in experiment [3]. With `CC/C=C\CCOC(=O)CCCCC`, the result in experiment [1] was inactive.

`CCCCCCCC/C=C\CCCCCCCC(=O)OCCO`: the AC50 (commonly the concentration giving half of the maximal activity seen) in experiment [1] was 17.7 µM (active). Turning to `O=C(OCC1CCC2OC2C1)C1CCC2OC2C1` (stereo not drawn), the compound was classed as inactive in experiment [1]. As to `COCCOCCOCCOCCOC`, the outcome in experiment [2] and in experiment [3] was inactive.

Consider `CCCCCC(C)O` (stereo not drawn), for which the compound was called inactive in experiment [2] and in experiment [3]. `CCCCCCCCCCOC(C)=O`: the call in experiment [2], in experiment [4] and in experiment [3] was inactive. For `COc1ccc(C(Cl)=C(c2ccc(OC)cc2)c2ccc(OC)cc2)cc1`, the call in experiment [2] and in experiment [3] was inactive. As for `O=C1CCCCCCCCCCC(=O)OCCO1`, the call in experiment [1] was inactive. `CC(=O)OC(C)C`: the compound was called inactive in experiment [2] and in experiment [3]. For the compound `COC(=O)c1ccccc1OC`, the outcome in experiment [1] was inactive. On to `CC/C=C\C/C=C\C/C=C\CCCCCCCC(=O)O`, for which the call in experiment [2] and in experiment [3] was inactive. For the compound `CC(C)c1ccc2c(c1)CC[C@H]1[C@](C)(CN)CCC[C@]21C`, the concentration at half-maximal activity (AC50) in experiment [2] is 6.76 µM (active). The outcome in experiment [3] was inactive. Regarding `CCOC(F)(F)C(F)(F)C(F)(F)C(F)(F)F`, the call in experiment [2] and in experiment [3] was inactive. Regarding `CCCC(C)CCC(C)=O` (stereo not drawn), the compound was called inactive in experiment [1], in experiment [4] and in experiment [3]. As for `CCC(CO)CO`, the compound was called inactive in experiment [1] and in experiment [4].

As to `O=P(O)(O)Oc1ccccc1`, the outcome in experiment [1] and in experiment [3] was inactive. For the same compound, the concentration at half-maximal activity (AC50) in experiment [4] is 8.7 µM (active). As for `C1=Cc2ccccc2C1`, the compound was called inactive in experiment [1], in experiment [4] and in experiment [3].
